PubChem BioAssay (EPA / NIEHS)
Inconclusive results are not listed. Activity calls are given as the source filed them. The calls were made as follows, unless noted: active = hit-call score of the fitted dose curve at least 0.9, where 1 is the maximum; inactive = score below 0.9.

Key:
[1] = ATG_TAL_CIS: Attagene CIS-FACTORIAL HepG2 Assay for human TAL Basal Promoter (AID 2282966); details: HepG2 Attagene cis-factorial TAL promoter reporter; actives raise or lower the signal;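 also: background control endpoint measuring basal TAL promoter reporter mRNA not a specific factor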
In short: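 In this cell-based multiplex, HepG2 liver cells bearing cis-promoter reporter constructs are dosed for 24 hours. Total RNA is reverse-transcribed and amplified, labelled fragments are sized by capillary electrophoresis, and signal changes are fitted bidirectionally versus DMSO.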

[2] = ATG_TGFb_CIS: Attagene CIS-FACTORIAL HepG2 Assay for human Transforming Growth Factor (TGF) (AID 2282967); details: HepG2 Attagene CIS TGFb reporter, mRNA transcription; actives raise or lower the signal
In short: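 Endogenous TGFB1-linked transcription factor activity read as reporter mRNA via RT-PCR and capillary electrophoresis, 24 h after dosing transiently transfected HepG2 cells. Gain or loss of signal fitted relative to DMSO.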

[3] = ATG_VDRE_CIS: Attagene CIS-FACTORIAL HepG2 Assay for human Vitamin D Receptor Element (VDRE) (AID 2282968); details: HepG2 VDRE cis-reporter transcription, actives raise or lower the signal
In short: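 Reporter mRNA induction, quantified by capillary electrophoresis of fluorescently labelled RT-PCR products, was read 24 h after dosing HepG2 cells carrying transiently transfected cis-regulated reporter units; gain or loss relative to DMSO.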

[4] = molecular target: X-box-binding protein 1 (Homo sapiens) (UniProt P17861); assay: ATG_Xbp1_CIS: Attagene CIS-FACTORIAL HepG2 Assay for human X-box Binding Protein 1 (XBP1) (AID 2282972); details: HepG2 XBP1 cis-element reporter, Attagene multiplex; actives raise or lower the signal
In short: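 HepG2 cells transiently transfected with multiple cis-element reporter units report endogenous TF activity; 24 h exposure, then reporter mRNA measured by RT-PCR, 6-FAM labelling, HpaI digestion and capillary electrophoresis. Bidirectional fitting versus DMSO.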

[5] = molecular target: Steroid hormone receptor ERR1 (Homo sapiens) (UniProt P11474); assay: ATG_ERRa_TRANS: Attagene TRANS-FACTORIAL HepG2 Assay for human Estrogen-Related Receptor alpha (ERRa) (AID 2282971; active = hit-call score of the fitted dose curve at least 0.9, where 1 is the maximum); details: HepG2 Attagene TRANS reporter, ERRa transactivation
In short: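 Transfected HepG2, 24 h dosing, ERRa-Gal4 chimera driving GAL4-UAS reporter. Readout: reporter mRNA via RT-PCR plus capillary electrophoresis (fluorescence). Positive direction vs DMSO control.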

[6] = ATG_M_19_TRANS: Attagene TRANS-FACTORIAL HepG2 Assay for M19 Transcription Factor (Internal Marker) (AID 2282974; active = hit-call score of the fitted dose curve at least 0.9, where 1 is the maximum); details: HepG2 Attagene TRANS-FACTORIAL M19 internal marker reporter
In short: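 HepG2 transiently transfected with GAL4-UAS multiplex reporter constructs, exposed 24 h; reporter RNA quantified by RT-PCR, 6-FAM labeling, HpaI digestion and capillary electrophoresis; internal background marker fitted upward versus DMSO.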

[7] = molecular target: Estrogen receptor (Homo sapiens) (UniProt P03372); assay: ATG_ERa_TRANS: Attagene TRANS-FACTORIAL HepG2 Assay for human Estrogen Receptor alpha (ERa) (AID 2282970; active = hit-call score of the fitted dose curve at least 0.9, where 1 is the maximum); details: HepG2 Attagene TRANS ERa GAL4 reporter, mRNA
In short: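 After 24 h of compound treatment, RNA from HepG2 cells bearing transfected GAL4-UAS reporter constructs is converted to cDNA, amplified and fluorescently labelled. Capillary electrophoresis resolves the ERa-linked reporter; DMSO serves as negative control.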

[8] = ATG_GAL4_TRANS: Attagene TRANS-FACTORIAL HepG2 Assay for GAL4 (Internal Marker) (AID 2282976; active = hit-call score of the fitted dose curve at least 0.9, where 1 is the maximum); details: HepG2 Attagene TRANS GAL4 internal marker reporter
In short: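 RT-PCR/capillary electrophoresis readout of reporter mRNA. HepG2, transient MRTU transfection (GAL4-UAS reporters), 24 h compound exposure. Background-control endpoint, positive direction vs DMSO baseline.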

[9] = molecular target: Androgen receptor (Homo sapiens) (UniProt P10275); assay: ATG_AR_TRANS: Attagene TRANS-FACTORIAL HepG2 Assay for human Androgen Receptor (AR) (AID 2282973; active = hit-call score of the fitted dose curve at least 0.9, where 1 is the maximum); details: HepG2 Attagene TRANS-FACTORIAL AR reporter transcription
In short: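 Readout is reporter transcript abundance, quantified by fluorescent RT-PCR products separated on capillary electrophoresis. Human HepG2 liver cells carried transiently transfected NR-Gal4 chimera plus GAL4-UAS reporter constructs and were dosed for 24 h; activity scored upward versus DMSO.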

[10] = molecular target: Nuclear receptor subfamily 1 group I member 3 (Homo sapiens) (UniProt Q14994); assay: ATG_CAR_TRANS: Attagene TRANS-FACTORIAL HepG2 Assay for human Constitutive Androstane Receptor (CAR) (AID 2282969; active = hit-call score of the fitted dose curve at least 0.9, where 1 is the maximum;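 also: activators raise reporter mRNA above DMSO so AC50 marks induction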); details: HepG2 Attagene TRANS-FACTORIAL CAR reporter
In short: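 Readout is reporter mRNA induction, quantified by fluorescent primer extension and capillary electrophoresis after RT-PCR. Cells were HepG2 transiently carrying chimeric NR-Gal4 constructs with GAL4-UAS reporters, treated for 24 h; activity scored upward from DMSO.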

Measured: AC50

Sequence of Estrogen receptor (Homo sapiens) (P03372 whole entry, looked up, the tested form may be a part): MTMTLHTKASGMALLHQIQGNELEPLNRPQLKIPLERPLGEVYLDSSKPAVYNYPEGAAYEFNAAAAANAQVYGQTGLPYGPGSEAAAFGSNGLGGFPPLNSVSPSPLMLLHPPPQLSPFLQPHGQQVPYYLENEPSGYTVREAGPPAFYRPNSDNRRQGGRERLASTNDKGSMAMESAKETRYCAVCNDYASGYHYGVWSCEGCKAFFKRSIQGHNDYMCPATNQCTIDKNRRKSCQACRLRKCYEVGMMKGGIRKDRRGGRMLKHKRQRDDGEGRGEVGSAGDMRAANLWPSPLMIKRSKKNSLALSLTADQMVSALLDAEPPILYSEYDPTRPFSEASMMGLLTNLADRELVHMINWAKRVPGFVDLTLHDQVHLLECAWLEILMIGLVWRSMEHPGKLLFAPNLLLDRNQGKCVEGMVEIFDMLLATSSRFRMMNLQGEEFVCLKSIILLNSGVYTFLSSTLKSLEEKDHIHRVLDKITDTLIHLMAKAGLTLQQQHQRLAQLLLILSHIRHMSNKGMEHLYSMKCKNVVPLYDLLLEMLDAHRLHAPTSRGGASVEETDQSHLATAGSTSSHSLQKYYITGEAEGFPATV
Sequence of Steroid hormone receptor ERR1 (Homo sapiens) (P11474 whole entry, looked up, the tested form may be a part): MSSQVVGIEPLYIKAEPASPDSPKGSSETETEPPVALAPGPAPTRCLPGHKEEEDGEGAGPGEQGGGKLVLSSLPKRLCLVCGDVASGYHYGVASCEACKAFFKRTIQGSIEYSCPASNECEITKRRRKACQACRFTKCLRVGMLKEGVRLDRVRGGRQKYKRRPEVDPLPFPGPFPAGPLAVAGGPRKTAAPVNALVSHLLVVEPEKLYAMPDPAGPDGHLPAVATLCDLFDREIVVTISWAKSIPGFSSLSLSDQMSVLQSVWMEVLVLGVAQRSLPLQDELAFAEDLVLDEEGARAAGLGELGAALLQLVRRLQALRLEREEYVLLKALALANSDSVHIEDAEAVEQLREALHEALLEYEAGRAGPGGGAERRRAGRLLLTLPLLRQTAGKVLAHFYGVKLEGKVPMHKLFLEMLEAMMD
Sequence of X-box-binding protein 1 (Homo sapiens) (P17861 whole entry, looked up): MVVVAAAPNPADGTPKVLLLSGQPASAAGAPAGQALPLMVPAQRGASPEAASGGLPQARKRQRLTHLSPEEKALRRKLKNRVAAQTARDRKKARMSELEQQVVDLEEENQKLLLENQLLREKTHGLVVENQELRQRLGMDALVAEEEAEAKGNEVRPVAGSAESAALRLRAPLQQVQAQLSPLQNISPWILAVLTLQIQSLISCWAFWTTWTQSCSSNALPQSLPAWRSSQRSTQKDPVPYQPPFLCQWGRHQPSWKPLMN
Sequence of Androgen receptor (Homo sapiens) (P10275 whole entry, looked up, the tested form may be a part): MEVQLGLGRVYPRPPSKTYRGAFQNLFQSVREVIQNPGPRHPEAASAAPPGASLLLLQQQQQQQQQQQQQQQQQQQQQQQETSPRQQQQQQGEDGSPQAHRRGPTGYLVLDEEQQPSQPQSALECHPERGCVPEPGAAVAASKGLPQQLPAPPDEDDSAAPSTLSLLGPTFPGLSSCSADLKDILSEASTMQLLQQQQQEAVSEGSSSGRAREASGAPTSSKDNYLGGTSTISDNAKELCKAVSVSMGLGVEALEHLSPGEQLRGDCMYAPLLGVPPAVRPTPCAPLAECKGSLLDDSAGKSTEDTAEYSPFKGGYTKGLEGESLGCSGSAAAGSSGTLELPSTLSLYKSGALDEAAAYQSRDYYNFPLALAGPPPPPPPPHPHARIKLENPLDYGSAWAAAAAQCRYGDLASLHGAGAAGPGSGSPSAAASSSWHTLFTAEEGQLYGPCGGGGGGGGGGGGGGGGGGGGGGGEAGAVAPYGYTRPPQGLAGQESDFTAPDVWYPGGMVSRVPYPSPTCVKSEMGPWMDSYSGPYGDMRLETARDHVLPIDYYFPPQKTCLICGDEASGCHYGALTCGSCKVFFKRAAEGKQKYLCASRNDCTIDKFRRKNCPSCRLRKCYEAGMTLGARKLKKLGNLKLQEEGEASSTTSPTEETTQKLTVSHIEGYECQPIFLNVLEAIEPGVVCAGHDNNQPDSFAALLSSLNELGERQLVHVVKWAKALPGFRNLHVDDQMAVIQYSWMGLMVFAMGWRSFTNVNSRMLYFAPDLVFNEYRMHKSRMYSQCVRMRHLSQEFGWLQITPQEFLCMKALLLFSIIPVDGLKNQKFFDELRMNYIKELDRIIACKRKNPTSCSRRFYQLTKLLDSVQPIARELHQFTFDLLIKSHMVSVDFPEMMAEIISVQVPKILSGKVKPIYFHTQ
Sequence of Nuclear receptor subfamily 1 group I member 3 (Homo sapiens) (Q14994 whole entry, looked up, the tested form may be a part): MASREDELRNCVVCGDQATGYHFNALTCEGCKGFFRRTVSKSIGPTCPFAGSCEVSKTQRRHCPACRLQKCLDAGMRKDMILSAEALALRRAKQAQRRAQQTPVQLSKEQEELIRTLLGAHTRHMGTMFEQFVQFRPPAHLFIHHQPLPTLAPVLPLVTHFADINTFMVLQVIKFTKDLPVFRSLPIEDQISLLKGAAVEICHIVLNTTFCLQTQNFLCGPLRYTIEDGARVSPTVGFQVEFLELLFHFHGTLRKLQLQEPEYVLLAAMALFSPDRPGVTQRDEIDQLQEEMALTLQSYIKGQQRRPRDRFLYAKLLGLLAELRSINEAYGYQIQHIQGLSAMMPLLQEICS

CCCCCCCCCl
inactive: [1] | [2] | [3] | [4]

N#CN=C(N)N
inactive: [1] | [2] | [3] | [4]

CC(=O)c1cc(C(C)(C)C)cc2c1CCC2(C)C
inactive: [1] | [2] | [5] | [6]
active: [3] 25.6 µM | [4] 75.2 µM

O=[N+]([O-])c1ccc2c3c(cccc13)CC2
active: [2] 0.0823 µM | [3] 11.5 µM
inactive: [1] | [4] | [6]

CC(=O)OC(c1ccccc1)C(Cl)(Cl)Cl (configuration not stated)
inactive: [1] | [2] | [3] | [4] | [6]
active: [7] 34.8 µM

CCC[CH2][Sn]([CH2]CCC)([CH2]CCC)[O]C(=O)c1ccccc1
inactive: [1] | [2] | [4] | [8]
active: [3] 0.137 µM | [7] 0.774 µM

Nc1ccc(Cl)cc1C(=O)c1ccccc1
active: [3] 16.6 µM
inactive: [1] | [2] | [5] | [4] | [6]

C1CCC(NC2CCCCC2)CC1
inactive: [1] | [2] | [3] | [4] | [6]
active: [7] 59.7 µM

C[C@H]1O[C@@H](O[C@H]2[C@@H](O)C[C@H](O[C@H]3[C@@H](O)C[C@H](O[C@H]4CC[C@@]5(C)[C@H](CC[C@@H]6[C@@H]5CC[C@]5(C)[C@@H](C7=CC(=O)OC7)CC[C@]65O)C4)O[C@@H]3C)O[C@@H]2C)C[C@H](O)[C@@H]1O
inactive: [2] | [3]
active: [1] 0.0564 µM | [4] 0.497 µM

CC(=[OH+])/C=C(/C)[O-].CC(=[OH+])/C=C(/C)[O-].CC(=[OH+])/C=C(/C)[O-].[Al]
inactive: [1] | [2] | [3] | [4] | [6]

CCOC(=O)/C=C(C)/C=C/C[C@@H](C)CCCC(C)C
active: [2] 47.4 µM
inactive: [1] | [3] | [4]

CCCCCCCCSC(=O)Oc1cc(Cl)nnc1-c1ccccc1
inactive: [7] | [4] | [6]
active: [1] 71.3 µM | [2] 152 µM | [3] 100 µM

O=C1C(Cl)=C(Cl)C(=O)c2ccccc21
inactive: [1] | [2] | [3] | [5] | [4] | [6]

CN(C)P(=O)(N(C)C)N(C)C
not listed: [7] | [9] | [10]
inactive: all other assays above

CC(C)c1ccc(CO)cc1
active: [3] 36.2 µM
inactive: [1] | [2] | [5] | [4] | [6]

Oc1c(I)cc(I)cc1I
active: [1] 76.1 µM | [3] 19 µM
inactive: [2] | [7] | [9] | [6]

COP(=S)(OC)Oc1ccc(S(=O)(=O)N(C)C)cc1
active: [3] 38.8 µM
inactive: [1] | [2] | [5] | [9] | [6]

O=C(Cl)c1ccc(Cl)cc1
not listed: [5] | [9] | [10]
inactive: all other assays above

COC[C@H](C)N(C(=O)CCl)c1c(C)csc1C
active: [3] 47.3 µM
inactive: [1] | [2] | [5] | [4]

O=C(c1ccccc1)C(Cl)Cl
active: [3] 7.69 µM | [4] 25.1 µM
inactive: [1] | [2] | [5] | [9] | [6]

Nc1ccc(-c2ccc(N)c(Cl)c2)cc1Cl
inactive: [1] | [2] | [4] | [6]
active: [3] 37.6 µM | [7] 2.04 µM

CC(C#N)CCC#N (configuration not stated)
inactive: [1] | [2] | [3] | [5] | [6]

CCCCOCCOC(C)=O
not listed: [7] | [9] | [10]
inactive: all other assays above

CC(=O)[O][Hg][c]1ccccc1
active: [3] 3.71 µM | [4] 3.71 µM
inactive: [1] | [2] | [5]

C=C(C)C#N
inactive: [1] | [2] | [3] | [7] | [4] | [6]

CC(C)(c1ccc(OCC2CO2)cc1)c1ccc(OCC2CO2)cc1 (configuration not stated)
inactive: [2] | [6]
active: [1] 23.2 µM | [3] 24.9 µM | [4] 24.4 µM

O=[N+]([O-])c1c(Cl)c(Cl)cc(Cl)c1Cl
inactive: [1] | [2] | [3] | [7] | [6]

c1cc[c]([Hg][c]2ccccc2)cc1
inactive: [1] | [2] | [9]
active: [3] 27.3 µM | [4] 18.7 µM

CCCCP(CCCC)CCCC
inactive: [1] | [2] | [3] | [4] | [6]

CCC[CH2][Sn]([Cl])([Cl])[Cl]
inactive: [1] | [2] | [5] | [4] | [6] | [8]

ClCC(Cl)CCl
inactive: [1] | [2] | [3] | [4] | [6] | [8]

N#Cc1ccccn1
inactive: [1] | [2] | [10] | [8]

Nc1cccc2ccccc12
inactive: [1] | [2] | [7] | [4] | [6]
